This is part of a sample that, as a whole, favours compounds with a hit. Of some 83,000 tested, about 20% had one in any assay.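 Growth was measured after 48 h exposure to one concentration of compound in 96-well plates. Values under 10 count as active.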 Active and inactive are the calls of the source.
How the values were obtained:
Assay in all cases: NCI-60 one-dose screen, 48 h (100 = growth as untreated, 0 = no growth, -100 = all killed)
Conditions in all cases: 10 µM unless noted
[1] = test system: NCI-H23 lung
[2] = test system: NCI-H226 lung
[3] = test system: NCI-H322M lung
[4] = test system: HOP-62 NSCLC
[5] = test system: NCI-H460 lung
[6] = test system: NCI-H522 lung
[7] = test system: A549/ATCC NSCLC
[8] = test system: 786-0 renal
[9] = test system: COLO 205 colon
[10] = test system: DU-145 prostate
[11] = test system: K-562 leukemia
[12] = test system: MALME-3M melanoma
[13] = test system: MDA-MB-231 breast
[14] = test system: RXF 393 renal
[15] = test system: SF-268 CNS
[16] = test system: SF-295 CNS
[17] = test system: SF-539 CNS
[18] = test system: UACC-257 melanoma
[19] = test system: M14 melanoma
[20] = test system: HCT-15 colon

Measured: growth

O=C1/C(=C/c2ccc([N+](=O)[O-])o2)Oc2ccc(Cl)cc21
inactive: [1] 21.3% | [3] 79% | [4] 74.5% | [5] 75.4% | [7] 92.4% | [10] 35.7% | [16] 103%
active: [2] -7.54% | [6] -84.4% | [8] -53.7% | [9] -57.8% | [11] -30.1% | [12] -45.6% | [13] -61.9% | [14] -72.2% | [15] -52% | [17] -25.6% | [18] -2.07% | [19] -18.8%

Nc1ccc(C2=Nc3cccc4cccc(c34)S2)cc1
inactive: [1] 86.9% | [2] 59.3% | [3] 88.1% | [4] 83.6% | [5] 89.5% | [6] 82.7% | [7] 81.5% | [8] 121% | [9] 100% | [10] 98.2% | [11] 88.3% | [12] 94.5% | [13] 60% | [14] 107% | [15] 88.9% | [16] 73% | [17] 102% | [18] 84.3% | [19] 83.9%

COc1ccc(OC)c2c1[nH]c(=O)c1c3ccccc3cn21
active: [1] -25.8% | [3] -70.7% | [4] -33.6% | [5] -61.2% | [6] -50.4% | [7] -73.2% | [8] -86.3% | [9] -91.1% | [10] -65% | [12] -89.4% | [13] -89.2% | [14] -79.9% | [15] -64.9% | [16] -76.7% | [17] -98.5% | [18] -75.5% | [19] -54.3% | [20] -46.5%
inactive: [2] 48.4% | [11] 11.2%

CCCCSc1cc(C)nc(N)n1
inactive: [1] 95.9% | [2] 98.6% | [3] 97.1% | [4] 91.5% | [5] 103% | [6] 94.9% | [7] 97.8% | [8] 95.6% | [9] 112% | [10] 105% | [11] 94.8% | [12] 96.4% | [13] 104% | [14] 105% | [15] 98.8% | [16] 102% | [17] 95.7% | [18] 109% | [19] 99.2% | [20] 91.1%

O=[N+]([O-])c1ccc(N/N=C\c2ccccc2[N+](=O)[O-])nc1
inactive: [1] 98.2% | [2] 106% | [3] 105% | [4] 123% | [5] 101% | [6] 97.5% | [7] 92.2% | [8] 104% | [9] 133% | [10] 101% | [11] 94.6% | [12] 117% | [13] 110% | [14] 102% | [15] 107% | [16] 103% | [17] 109% | [18] 119% | [19] 126% | [20] 100%

O=C(O)c1ccc(NC(=O)c2ccc(Nc3ccnc(C(F)(F)F)c3)cc2)cc1
inactive: [1] 98.4% | [2] 100% | [3] 121% | [4] 103% | [5] 113% | [6] 103% | [7] 103% | [8] 103% | [9] 101% | [10] 106% | [11] 94.1% | [12] 103% | [13] 109% | [14] 97.9% | [15] 98% | [16] 108% | [17] 104% | [18] 99.6% | [19] 107%

O=C(C=C=Nc1ccccc1)C(=O)N=C=Cc1ccccc1
active: [6] -82.5% | [11] -18.8% | [12] -20.9% | [14] -46%
inactive: [1] 63.3% | [2] 67.7% | [3] 93.9% | [4] 90.5% | [5] 92.2% | [7] 79.8% | [8] 79.3% | [9] 13.5% | [10] 40.2% | [13] 94.6% | [15] 69.1% | [16] 99.3% | [17] 85.1% | [18] 43.3% | [19] 44.2% | [20] 11.4%

COc1ccc2c(c1)C(=O)c1c-2c(=O)n(CCCCCCC(=O)NO)c2ccccc12
active: [1] -41.9% | [2] 1.93% | [3] -3.32% | [4] -3.67% | [5] 3.19% | [6] 4.79% | [7] -10.4% | [8] -3.09% | [9] -39.3% | [10] 9.94% | [11] 8.79% | [12] -23.1% | [13] -5.72% | [14] -60.9% | [16] -33.7% | [17] 7.21% | [18] -6.3% | [19] -0.387%
inactive: [15] 10.1% | [20] 13.3%

CCCCC1Nc2nc(SC)n(C)c(=O)c2CN(Cc2ccccc2)C1=O (configuration not stated)
inactive: [1] 98.4% | [2] 84.9% | [3] 90.6% | [4] 97.9% | [5] 104% | [6] 76% | [7] 94.5% | [8] 78.4% | [9] 112% | [10] 112% | [11] 141% | [12] 132% | [13] 94.5% | [14] 77.2% | [15] 100% | [16] 94.9% | [17] 85.2% | [18] 90.1% | [19] 89.8% | [20] 81.9%

CCCCCCCCCCC[C@@H](C[C@H]1OC(=O)[C@H]1CCCCCC)OC(=O)[C@@H](CC(C)C)NC=O
inactive: [1] 70.1% | [2] 72.6% | [3] 94.2% | [4] 72.3% | [5] 42.9% | [6] 59.9% | [7] 83.6% | [8] 44.8% | [9] 81% | [10] 92.2% | [11] 45.2% | [12] 89.4% | [13] 60.9% | [14] 44.1% | [15] 65.2% | [16] 24.7% | [17] 63.1% | [18] 99.6% | [19] 62.6% | [20] 34.8%

CC[C@H](C)C(=O)O[C@H]1C[C@@H](C)C=C2C=C[C@H](C)[C@H](CC[C@@H]3C[C@@H](O)CC(=O)O3)[C@H]21
inactive: [1] 67.8% | [2] 95.5% | [3] 54.2% | [4] 104% | [5] 102% | [6] 27.3% | [7] 102% | [8] 90.5% | [9] 99.7% | [10] 106% | [11] 104% | [12] 89.7% | [14] 97.7% | [15] 42.7% | [16] 28.8% | [17] 95.9% | [18] 83.5% | [19] 59.2% | [20] 55.1%
active: [13] -35.3%

CCOc1cc(-c2ccc[nH]2)[nH]c1/C=C1\N=C(C)C(C(=O)OC)=C1C
active: [1] -59.4% | [2] -61.9% | [3] -61.8% | [4] -58% | [5] -79.4% | [6] -50.1% | [7] -47.1% | [8] -50.2% | [9] -78.6% | [10] -65.5% | [11] -55.4% | [12] -61.1% | [13] -62.6% | [14] -72.5% | [15] -55.7% | [16] -69.8% | [17] -66.7% | [18] -56.7% | [19] -59.9% | [20] -27%

CSC1=Nc2c(c(C)c(-c3ccccc3)n2CCCN2CCCCC2)C2=NC(=O)C[C@H](C)N12
active: [9] -87%
inactive: [1] 63.1% | [2] 68.9% | [3] 62.1% | [4] 81.6% | [5] 38.3% | [6] 35.5% | [7] 32.2% | [8] 80.1% | [10] 47.6% | [11] 11.6% | [12] 56.5% | [13] 69.6% | [14] 56.4% | [15] 66.2% | [16] 38.9% | [17] 79% | [18] 41.3% | [19] 59.8% | [20] 81.2%

Cc1c(NCc2nnc3n(Cc4ccccc4)c(=O)c4c5c(sc4n23)CCCC5)c(=O)n(-c2ccccc2)n1C
inactive: [1] 92.4% | [2] 94.8% | [3] 92.2% | [4] 105% | [5] 98.9% | [6] 71.3% | [7] 66.7% | [8] 72.3% | [9] 101% | [10] 75.6% | [11] 53.5% | [12] 113% | [13] 96.5% | [14] 84.5% | [15] 74.1% | [16] 67.2% | [17] 103% | [18] 80.9% | [19] 83.2% | [20] 94.6%

c1coc([C@@H]2C[C@@H]3Cc4ccc5ccccc5c4N2O3)c1
inactive: [1] 94.3% | [2] 107% | [3] 106% | [4] 88.6% | [5] 117% | [6] 86.8% | [7] 94.9% | [8] 103% | [9] 130% | [10] 120% | [11] 102% | [12] 97.7% | [13] 108% | [14] 94.2% | [15] 111% | [16] 101% | [17] 99.6% | [18] 99.2% | [19] 108% | [20] 99.5%
